Results: PubChem BioAssay (NCATS)
Records with an inconclusive call do not appear. A number with no mark means an inactive call. Active and inactive are the calls of the source. Calls come from the whole dose curve; as a rule, active = well fitted cell-killing curve with a large enough effect; inconclusive = small, poorly fitted or top-dose-only effect, or effect the other way; inactive = flat fitted curve, though single readings scatter. Where a SMILES comes first, the peptide text is derived from it. Bridges are numbered along the chain shown (N, C = ends). [ ]: non-standard residue; d: D form. The star is where a group is joined. X1 = CCC(C)C(N)C1=NC(C(=O)*)CS1; dOrn = NCCC[C@@H](N)C(=O)O

Test system: HeLa
Assay: Primary qHTS to identify gynecologic anti-cancer compounds using libraries of approved drugs and bioactive compounds (AID 1345084); note: nearly all actives have a fitted effect of over 55% in size
Details: Gynecologic cancer cell panel viability, ATPlite luminescence, 48 h; series mostly up to 57.5 µM; activity change, negative = cytotoxicity: at the top concentration
How it was run: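 Cells, 1,000 per well, plated 16 h, then exposed 48 h at 37 C to compounds. Viability by ATPlite luminescence after 15 min at room temperature.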
% is set by controls: 0 for no effect and ±100 for the full control effect.

Row | SMILES | activity change, negative = cytotoxicity | Potency
1 | COc1c(OC2OC(CO)C(O)C(O)C2O)ccc(O)c1C(=O)OCc1ccccc1O[C@@H]1O[C@H](CO)[C@@H](O)[C@H](O)[C@H]1O (stereo partly specified) | -1.15% [at 25.3 µM] | 
2 | CC1CCC2(C)C(CC(O)C(O)C23CO3)C1(C)CCC1=CC(=O)OC1O (stereo unspecified) | -1.86% [at 38.5 µM] | 
3 | CCC(C)C(N)C1=NC(C(=O)N[C@@H](CC(C)C)C(=O)N[C@H](CCC(=O)O)C(=O)N[C@H](C(=O)N[C@H]2CCCCNC(=O)[C@H](CC(N)=O)NC(=O)[C@@H](CC(=O)O)NC(=O)[C@H](Cc3cnc[nH]3)NC(=O)[C@@H](Cc3ccccc3)NC(=O)[C@H]([C@@H](C)CC)NC(=O)[C@@H](CCCN)NC2=O)[C@@H](C)CC)CS1 (stereo partly specified) (X1-L[dE]IK[dOrn]I[dF]H[dD]N; lactam 4-C) |  | inactive
4 | C[C@@]12C[C@]3(O)O[C@H](O1)[C@]1(COC(=O)c4ccccc4)[C@H]3C[C@@]12O[C@@H]1O[C@H](COC(=O)c2ccccc2)[C@@H](O)[C@H](O)[C@H]1O | 1.03% [at 25.3 µM] | 
5 | C=CC1C(O[C@@H]2O[C@H](CO)[C@@H](O)[C@H](O)[C@H]2O)OC=C(C(=O)OC)C1Cc1nccc2c1[nH]c1ccccc12 (stereo partly specified) | -19.9% [at 25.3 µM] | 
6 | Cc1c(-c2ccnn2C)cc(C(=O)NCc2ccc(S(C)(=O)=O)cn2)c(=O)n1-c1cccc(C(F)(F)F)c1 |  | inactive
7 | CCOc1ccc(C(Nc2ccccn2)c2ccc3ccc(C)nc3c2O)cc1C (stereo unspecified) | 3.53% | 
8 | CC(=O)c1c(O)cc2c(c1C)C(=O)CC(O)C2 (stereo unspecified) | 0.891% | 
9 | O=C(/C=C/c1ccc(O)cc1)OCC1=CC2OC(=O)C3=CO[C@@H](O[C@@H]4O[C@H](CO)[C@@H](O)[C@H](O)[C@H]4O)[C@H]1[C@@H]32 (stereo partly specified) | -2.38% [at 25.3 µM] | 
10 | CCC1CC2C(C)=CC3CCCCC3C2(C)C2(OC(=O)C(C)(O)OC2=O)O1 (stereo unspecified) | -4.04% [at 38.5 µM] | 
11 | CC12CCC3C(C)(C)C(O)CCC3(C)C1Cc1c(oc(C(=O)O)cc1=O)O2 (stereo unspecified) | 0.331% [at 38.5 µM] | 
